Laboratory results published in the supplement of paper PMC11624193, “Coupling cellular drug-target engagement to downstream pharmacology with CeTEAM” (Nature Communications, 2024).
Counter-ions that a name gives are not always drawn. A number with no mark means an inactive call.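 The calls were made as follows: active = log2 fold change beyond 2 SD from the library mean after excluding viability outliers; inactive = within 2 SD.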

target: PARP1 L713F-nLuc biosensor (HCT116) (UniProt P09874); test: PARP1 L713F-nLuc/akaLuc ratio relative to DMSO control (biosensor stabilization) (fold change); higher = more PARP1 biosensor stabilization (target engagement / stabilizer), active = hit call of the paper; conditions: stock concentration (mM; final µM = stock mM x 1): 10; 24 h
Sequence (P09874 whole entry L713F, looked up): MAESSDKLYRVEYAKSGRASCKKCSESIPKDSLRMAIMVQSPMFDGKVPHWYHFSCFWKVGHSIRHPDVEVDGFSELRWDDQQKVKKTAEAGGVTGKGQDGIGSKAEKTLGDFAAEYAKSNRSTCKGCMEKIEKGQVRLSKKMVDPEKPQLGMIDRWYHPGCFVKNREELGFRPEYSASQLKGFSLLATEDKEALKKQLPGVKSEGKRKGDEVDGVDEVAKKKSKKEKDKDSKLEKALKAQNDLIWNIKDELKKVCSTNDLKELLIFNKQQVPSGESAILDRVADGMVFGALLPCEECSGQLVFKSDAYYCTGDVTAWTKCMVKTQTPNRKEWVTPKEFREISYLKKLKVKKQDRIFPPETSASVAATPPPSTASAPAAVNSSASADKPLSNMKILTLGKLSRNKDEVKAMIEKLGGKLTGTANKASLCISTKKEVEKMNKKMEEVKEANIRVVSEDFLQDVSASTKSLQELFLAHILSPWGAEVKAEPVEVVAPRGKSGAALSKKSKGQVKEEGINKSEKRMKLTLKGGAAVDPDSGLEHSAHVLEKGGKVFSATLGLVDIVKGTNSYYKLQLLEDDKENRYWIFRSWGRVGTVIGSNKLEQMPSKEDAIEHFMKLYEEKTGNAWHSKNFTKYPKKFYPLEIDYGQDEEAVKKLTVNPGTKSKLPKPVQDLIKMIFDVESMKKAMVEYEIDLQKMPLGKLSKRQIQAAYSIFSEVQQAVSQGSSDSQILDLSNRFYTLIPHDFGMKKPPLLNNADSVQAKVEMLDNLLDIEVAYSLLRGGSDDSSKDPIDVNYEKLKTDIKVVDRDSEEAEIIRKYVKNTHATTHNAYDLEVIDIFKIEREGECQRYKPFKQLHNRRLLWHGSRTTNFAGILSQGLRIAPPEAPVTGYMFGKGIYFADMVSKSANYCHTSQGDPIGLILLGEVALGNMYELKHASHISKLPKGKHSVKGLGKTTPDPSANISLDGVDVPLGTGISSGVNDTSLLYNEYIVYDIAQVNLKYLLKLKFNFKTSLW

SMILES	PARP1 L713F-nLuc/akaLuc ratio
COc1cc(OC)cc(-c2noc(N3CCN(C)C4(CCN(c5ccnc(C)c5)CC4)C3)n2)c1	0.971
COc1c(O)cc2oc(-c3ccccc3)cc(=O)c2c1O [Oroxylin A]	0.838
Nc1nc(N)c2nc(-c3cccc(O)c3)c(-c3cccc(O)c3)nc2n1	1.46
Nc1ncnc2c1ncn2[C@@H]1O[C@H](C(=O)N2CCN(CC(=O)Nc3cccc4c3CNC4=O)CC2)[C@@H](O)[C@H]1O [EB-47 (dihydrochloride)]	0.793
CC(CC(=O)C[C@@H](C)[C@H]1CC(=O)[C@@]2(C)C3=C(C(=O)C[C@]12C)[C@@]1(C)CCC(=O)C(C)(C)[C@@H]1C[C@@H]3O)C(=O)O (stereo partly specified) [Ganoderic acid D]	0.929
CC[C@]1(O)C[C@H]2CN(CCc3c([nH]c4ccccc34)[C@@](C(=O)OC)(c3cc4c(cc3OC)N(C=O)[C@H]3[C@@](O)(C(=O)OC)[C@H](OC(C)=O)[C@]5(CC)C=CCN6CC[C@]43[C@@H]65)C2)C1 [Vincristine sulfate]	0.783
NC(=O)c1cccnc1 [Nicotinamide]	0.942
CC(=O)O[C@@H]1CC[C@@]2(C)[C@@H](CC[C@]3(C)[C@@H]2C(=O)C=C2[C@@H]4[C@@H](C)[C@H](C)CC[C@]4(C)CC[C@]23C)[C@@]1(C)C(=O)O	1.18
N#Cc1ccc(-c2cnc3[nH]cc(NC(=O)c4cccnc4)c3c2)cc1	0.668
O=C(CNC(=O)[C@H](COP(=O)(O)O)NC(=O)CCc1c[nH]c2ccccc12)NCCCCc1ccccc1	1.08
CNC(=O)c1cnc(NC(=O)C2CC2)cc1Nc1cccc(-c2ncc(F)cn2)c1OC	0.696
C[C@H]1CCCN1Cc1nc2cc(NC(=O)c3ccc4c(cnn4C)c3)ccc2[nH]1	0.788
COc1cc([C@@H]2c3cc4c(cc3[C@@H](O[C@@H]3O[C@@H]5CO[C@@H](C)O[C@H]5[C@H](O)[C@H]3O)[C@H]3COC(=O)[C@H]23)OCO4)cc(OC)c1O [Etoposide]	0.601
CCCOc1ccn2c(C(C)=O)cc(-c3ccccc3S(C)(=O)=O)c2c1	0.733
Cc1nc(N)sc1-c1ccnc(Nc2ccc(N3CCOCC3)cc2)n1	0.726
CN(C)CCOc1ccc(/C(=C(/CCCl)c2ccccc2)c2ccccc2)cc1 [Toremifene Citrate]	0.791

SMILES	PARP1 L713F-nLuc/akaLuc ratio
COc1cc(C=CC(=O)O)cc(OC)c1O (stereo in doubt) [Sinapinic acid]	0.83
NC(=O)c1ccc(I)c([N+](=O)[O-])c1 [Iniparib]	1.12
CS(=O)(=O)c1ccc(C(=O)Nc2ccc(Cl)c(-c3ccccn3)c2)c(Cl)c1 [Vismodegib (GDC-0449)]	1.11
O=C1c2cccc(O)c2C(=O)c2c(O)cccc21 [Danthron]	1.32
CC[C@H](C)C(=O)O[C@H]1C[C@@H](C)C=C2C=C[C@H](C)[C@H](CC[C@@H]3C[C@@H](O)CC(=O)O3)[C@H]21 [Lovastatin]	0.643
CN(C)C(=N)NC(=N)N [Metformin (hydrochloride)]	0.94
CS(=O)(=O)NCCC1CCN(c2ncnc3cc(C(N)=O)sc23)CC1	0.762
Cc1cn(CCN2CCN(c3ccccc3-c3cc(C#N)cc(C(=O)NCCCN4CCCC4)c3)CC2)c2ccccc12	0.612
O=C(O)CC1CC(c2ccccc2)=NO1 (stereo unspecified)	1.72
COc1cc2nc(N3CCCN(C)CC3)nc(NC3CCN(Cc4ccccc4)CC3)c2cc1OC	0.488
CNC(=O)N1N=C(c2ccc(N3CCN(C)CC3)cc2)c2cc(OC)c(OC)cc2C[C@H]1C	1.27
Cc1ccc(F)c(NC(=O)Nc2ccc(-c3cccc4[nH]nc(N)c34)cc2)c1 [Linifanib (ABT-869)]	3.59 (active)
O=C(Nc1ccc2c(O)cc(S(=O)(=O)O)cc2c1)Nc1ccc2c(O)cc(S(=O)(=O)O)cc2c1 [AMI-1 (free acid)]	1.04
COC(=O)c1ccc(N2CCN(C)CC2)c(NC(=O)c2cccc(OC)c2)c1	0.856
CS(=O)(=O)c1ccc(-c2nnc(/C=C/c3nnc(-c4ccc(C#N)cc4)o3)n2-c2ccccc2Cl)nc1	0.886
